Assay results from PubChem BioAssay AID1159580 (chemical genetic matrix, 2015).
Among all 5,500 compounds or so, about 2,000 (36%) were called active. Inconclusive results (about 18%) are left out. Rule as the data show it: active = normalized growth mostly below about 0.91 (no sharp cut-off); inconclusive = no clear call, values can overlap the other calls; inactive = mostly above about 0.92. The list shows a part of the results.

Test: chemical genetic growth profiling, strain panel (AID 1159580);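 also: tested at 20 µM; growth read once vehicle control cultures reached saturation at 30 °C; 1 = growth at the plate median or of vehicle wells; lower values mean less growth of the strain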
Settings: S. cerevisiae deletion strains, growth OD

Measured: normalized growth

CCc1oc2ccccc2c1C(=O)c1cc(Br)c(O)c(Br)c1
active: locus YHR030C, strain SLT2, stronger effect = lower value 0.0985 | locus YHR079C, strain IRE1, stronger effect = lower value 0.111 | locus YJL095W, strain BCK1, stronger effect = lower value 0.101 | locus YJR066W, strain TOR1, stronger effect = lower value 0.00147 | locus YLR113W, strain HOG1, stronger effect = lower value 0.124 | locus YNL183C, strain NPR1, stronger effect = lower value 0.06 | locus YOR231W, strain MKK1, stronger effect = lower value 0.105 | locus YPL256C, strain CLN2, stronger effect = lower value 0.13
